# Target: TEAD3
# Experiment: pooled miR-30 sensor sort-seq; sequence = guide strand
# Settings: shRNA
# Also: reference of the scale not given here.
row,Sequence,sensor-assay potency score (higher = more potent)
1,TCTGACAGGATGATCTTCCGCC,0.971
2,TACTCCCGCACCTTCTTCCGAG,-0.896
3,TTCTCGTCCGAGTCTTCCCCGT,-0.997
4,TTCTCTACCACCTGTTTGCCAA,-0.68
5,TTGATCATGTACTCGCACATGG,0.181
6,TTGTTCTGCAGGACACTGGCAG,-0.245
7,TTTGCCAAAGGAGCACACCTTG,-1.16
8,TTTCTCGTCCGAGTCTTCCCCG,-0.491
9,TATGCAAACAGTGAGGACCTTC,-0.217
10,TTGAGGTCGGCCCAGAACTTGA,-1.66

# Target: TECPR1
# Experiment: as above
# Settings: shRNA
row,Sequence,sensor-assay potency score (higher = more potent)
1,TCACCAACCATCTCAATCCAAC,-1.66
2,TAGATGTTACTGGTGCTGCTGG,-0.642
3,TTCTTGTCTTTCGTGTAGGTGG,-0.581
4,TTGTCTTTCGTGTAGGTGGCGG,-0.464
5,TTGAGGTCAATATTGGTCCAGG,-0.869
6,TGTGGTACCAGCAGTCACCGGC,0.193
7,TTGGTCTCGTTCAGCACTGGGA,-0.998
8,TTCCACTTCTTGTCTTTCGTGT,0.613
9,TTGTTGGACACGTGCTCCCAGC,-1.68
10,TATGAGGCAGGGAAGTCGCTGG,-0.217
11,TTCCACGGTATCTTCTGCGGTC,-0.344

# Target: TEF
# Experiment: as above
# Settings: shRNA
row,Sequence,sensor-assay potency score (higher = more potent)
1,TTGGTGACTCTAGACTAGGTGT,0.324
2,TCATCCTTCTGCTCGTCGGGGA,0.16
3,TACTTGGACACGATGGTCTTGC,-0.169
4,TTGCGTCTTGTCCAGTACTTTT,-1.72
5,TTCTTCTTGCGTCTTGTCCAGT,-0.866
6,TAGACTAGGTGTCTTGCCCTGC,-0.327
7,TTTAGCTGCCACGTTGTTCTTC,-0.221
8,TAGCTCTGCTACAGGCAGCAGC,-0.912
9,TATGGGATGGTCTTGTCCCAGA,-1.26
10,TTGTCCAGTACTTTTCATCCTT,0.089

# Target: TELO2
# Experiment: as above
# Settings: shRNA
row,Sequence,sensor-assay potency score (higher = more potent)
1,TTGGAGAGAGTCCACAACCGCC,-1.23
2,TCCATCAGCACTGCCAGCCGGC,-1.21
3,TTGCCCAGCAGCGTCTCCCGGA,-1.12
4,AAACTCATCATCGCTGTCCAGG,-1.32
5,TTCTTGTTCTTCACCACCAGGT,-0.407
6,TTTCTCAGCCACGTCCGCCAGC,-1.03
7,ATCATCGCTGTCCAGGTCCGAG,-1.37
8,TAGTTGAGGGCATAGAACTGTG,-0.752
9,TTCATCAGCCGGAAGCTGGGGC,0.0431
